Results: PubChem BioAssay

Assay: basal HepG2 mitochondrial membrane potential changes, profiling panel, cell-based, JC-1 fluorescence, 24 h, 100 nL compound (AID 1167); further: test concentration not given here
Conditions: higher = more signal

Compound | z-score
CN1C(=O)[C@]2(CCC(=O)OC(C)(C)C)N=C(c3ccc(OCCCO)cc3)O[C@@H]2c2ccccc21 | 1.29
CC(c1ccccc1)C(O)C1C=CC2C(=O)N(c3ccccc3)C(=O)C2N1Nc1ccc(C#N)cc1 (stereo unspecified) | -0.372
COCCOC(=O)N1C(=O)[C@@]2(c3cc(C#CCCO)ccc31)[C@H](C(=O)N1CCN(c3ncccn3)CC1)[C@H]1C(=O)O[C@H](c3ccccc3)[C@H](c3ccccc3)N1[C@@H]2c1ccc(O)cc1 | -0.141
C#CCN(C/C=C/c1ccccc1)[C@H](CO[Si](C)(C)C(C)(C)C)c1ccccc1 | -2.55
NCCCC[C@@H]1NC(=O)[C@H]2C[C@@H](C(=O)O)[C@@H](c3cccc(OCCO)c3)N2C1=O | -2.23
[N-]=[N+]=NCc1ccccc1C[C@]1(C(=O)N2CCCCC2)N=C(c2ccc(OCCCO)cc2)O[C@H]1c1ccccc1 | 0.117
CCCCC(=C=CC[C@H](O)c1ccc(OCCO)cc1)C[C@H](O)c1ccccn1 | -0.0776
CN(C)C(=O)[C@@]1(CCS(=O)(=O)c2ccccc2)N=C(c2ccc(OCCCO)cc2)O[C@H]1c1ccccc1N=[N+]=[N-] | 0.121
[N-]=[N+]=NCc1ccccc1[C@@H]1OC(c2ccc(OCCCO)cc2)=N[C@]1(Cc1ccccc1)C(=O)NCc1ccccc1 | 0.152
O=C(NCCO)C1=C[C@H](Oc2ccccc2I)[C@@H](O)[C@H](NCc2ccc(F)cc2)C1 | -0.574
COc1ccc([Si](C)(C)[C@@H]2[C@@H](CC(=O)N(CCO)Cc3ccccc3)O[C@]3(C(=O)N(Cc4ccc(N5CCC5=O)cc4)c4ccccc43)[C@H]2C)cc1 | 0.768
O=C1NC(=O)C2C1C=CC(C(O)c1cccc(O)c1)N2Nc1ccc(Cl)cc1Cl (stereo unspecified) | -2.54
CC(C)C[C@@H]1NC(=O)C([C@@H](C)OCc2ccccc2)NC(=O)[C@@]23C(=O)N[C@@H](Cc4ccccc4)C2[C@H](C)[C@@]2(C)O[C@H]2C3/C=C/CC/C=C/CNC1=O (stereo partly specified) | 2
COc1ccc([Si](C)(C)[C@H]2[C@H](CCO)O[C@@]3(C(=O)N(Cc4ccc(N5CCOC5=O)cc4)c4ccccc43)[C@@H]2C)cc1 | 0.137
COc1ccc(CCNC(=O)[C@@]2(Sc3ccc(C)cc3)CC(=O)N(Cc3cc(C(F)(F)F)cc(C(F)(F)F)c3)[C@@H]2c2ccc(CO)cc2)cc1 | 0.016
CCCCC(O)C1C=CC2C(=O)NC(=O)C2N1Nc1ccc(Cl)cc1Cl (stereo unspecified) | -2.38
CO[C@H]1O[C@H](CO)[C@@H](OC(=O)Nc2ccc3c(c2)OCO3)[C@@H]2OC(=O)[C@@H](Cc3ccccc3)C/C=C/C[C@H](Cc3ccccc3)C(=O)O[C@@H]12 | 0.186
CN(C)C(=O)[C@]1(Cc2ccccc2CN=[N+]=[N-])N=C(c2ccc(OCCCO)cc2)O[C@@H]1c1ccccc1N=[N+]=[N-] | 0.271

Compound | z-score
O=C1OCCC=C[C@H]2OC34C=CCN(CCN5CCOCC5)C(=O)[C@H]3N(CCCO)C(=O)[C@@H]4C12 (stereo partly specified) | -0.338
C=CCNC(=O)[C@@H]1[C@H]2C(=O)O[C@H](c3ccccc3)[C@H](c3ccccc3)N2[C@H](c2ccccc2OCCO)[C@@]12C(=O)N(C(=O)OCCOC)c1ccc(C#CCCO)cc12 | -0.332
C=CCC(OC(C)=O)[C@@H]1[C@@H](N(Cc2cccc3ccccc23)C(=O)c2cccc3ccccc23)c2cc(OCCCO)ccc2N1C(=O)Cc1ccc2ccccc2c1 (stereo partly specified) | 2.09
C=C(COC)/C(=C/C[C@@H](OC(C)=O)c1ccccc1OCCO)c1cc(C(=O)OC)ccc1OC | 0.751
COCC(=C=CC[C@@H](O)c1cccc(OCCO)c1)C[C@@H](O)COCc1ccccc1 | 0.638
CCCCC=C[C@@H](NC(=O)c1ccc(C(F)(F)F)cc1)c1ccccc1 | -1.65
COC(=O)[C@]1(CO)N=C(c2ccc(OCCCO)cc2)O[C@@H]1c1ccccc1CN=[N+]=[N-] | -0.253
COC(=O)[C@@]1(Cc2ccc(OC)cc2)[C@H]2c3cc(C(=O)N4CCCC4)n(CCc4ccc(OC)c(Br)c4)c3C[C@H]2CN1C(=O)c1ccccc1 | 2.24
COCCOC(=O)N1C(=O)[C@@]2(c3cc(C#CCC(C(=O)OC)C(=O)OC)ccc31)[C@H](C(=O)N1CCc3cc(OC)c(OC)cc3C1)[C@H]1C(=O)O[C@H](c3ccccc3)[C@H](c3ccccc3)N1[C@@H]2c1ccc(O)cc1 | 0.448
CCC(CC)C(O)C1C=CC2C(=O)N(C)C(=O)C2N1N1CCCCC1 (stereo unspecified) | -1.34
COc1cc2c(cc1O)C(c1ccc(CN3CCCC3)cc1)N(Cc1ccc([N+](=O)[O-])o1)CC2 (stereo unspecified) | -2.18
COc1cc(OC)c(C(O)C2C=CC3C(=O)N(c4ccccc4)C(=O)C3N2Nc2ccccc2F)cc1Br (stereo unspecified) | -2.04
NC(=O)N1C(=O)C2C(C1=O)C1C=C(CCCO)C2C(c2ccc(CN3CCCC3)cc2)N1Cc1cccc(OC(F)(F)F)c1 (stereo unspecified) | 0.221
CC(C)C[C@H]1NC(=O)[C@@]23C(=O)N[C@@H](Cc4ccccc4)C2[C@H](C)[C@@]2(C)O[C@H]2C3/C=C/C/C=C\CNC(=O)[C@@H]2CCCN2C1=O (stereo partly specified) | -0.831
COC(=O)[C@@]1(Cc2ccc(F)cc2)[C@H]2c3cc(C(=O)N(C)C)n(CCn4cc([N+](=O)[O-])nc4C)c3C[C@H]2CN1C(=O)c1ccccc1 | 0.443
C=CC[C@]1(C(=O)NCCCOC)N=C(c2ccc(OCCCO)cc2)O[C@H]1c1ccccc1 | 0.238
COCCOC(=O)N1C(=O)[C@@]2(c3cc(C#CC4=CCCCC4)ccc31)[C@H](c1ccccc1OCCO)N1[C@H](c3ccccc3)[C@H](c3ccccc3)OC(=O)[C@H]1[C@@H]2C(N)=O | -0.985
CC(C)C[C@@H]1NC(=O)[C@@]23C(=O)N[C@@H](Cc4ccccc4)C2[C@H](C)[C@@]2(C)O[C@H]2C3/C=C/C/C=C\CNC(=O)[C@@H](CC(C)C)NC1=O (stereo partly specified) | -0.046
